Bioassay records as filed in PubChem BioAssay.
rCAG binder – molecules binding r(CAG) RNA repeats; hit rate 1.3% among 370,000; inhibition, % at 3 µM; AID 651821; r(CAG) RNA repeat, TO-PRO-1 dye displacement fluorescence;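 active = inhibition above the plate cutoff, the mean of all test compounds on that plate plus 3 SD, cut at about 35% in these data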;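 also: 0% = DMSO alone and 100% = 100 µM mitoxantrone as full dye displacement; higher means more dye released from RNA so lower well fluorescence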
PG9 binder – PG9 antibody binding by small molecule; TR-FRET gp120-PG9 antibody binding; inhibition, % at 6.7 µM; hit rate 0.43% among 360,000; in the data active = inhibition above about 8.5%
sPLA2-III inh – Blocks human group III sPLA2 activity | Q9NZ20 | inhibition, % at 12.2 µM | hit rate 0.56% among 370,000 | QFRET BODIPY PC-A2 liposome hydrolysis, fluorescence;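 active = inhibition above mean plus 3 SD of compounds lying within the high and low control bounds, cut at about 19% in these data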;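 also: 0% = median of test compound wells and 100% = no enzyme DMSO wells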
Target sequence (Q9NZ20 whole entry, looked up): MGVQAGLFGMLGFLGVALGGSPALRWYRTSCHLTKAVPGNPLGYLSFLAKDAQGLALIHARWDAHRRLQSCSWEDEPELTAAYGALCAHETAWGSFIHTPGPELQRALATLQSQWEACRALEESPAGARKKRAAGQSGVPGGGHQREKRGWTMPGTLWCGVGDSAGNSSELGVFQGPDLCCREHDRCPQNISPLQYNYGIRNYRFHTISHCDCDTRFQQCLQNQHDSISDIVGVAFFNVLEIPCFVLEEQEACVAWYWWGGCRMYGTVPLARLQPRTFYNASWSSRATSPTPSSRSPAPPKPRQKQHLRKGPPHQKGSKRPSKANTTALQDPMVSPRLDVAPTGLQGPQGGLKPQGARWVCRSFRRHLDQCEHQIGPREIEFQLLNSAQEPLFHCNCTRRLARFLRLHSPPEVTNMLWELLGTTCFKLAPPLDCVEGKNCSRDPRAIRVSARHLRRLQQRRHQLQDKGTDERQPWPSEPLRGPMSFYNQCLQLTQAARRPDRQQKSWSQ
MsrA inhibitor – inhibits bovine methionine sulfoxide reductase A; purified bovine MsrA, absorbance read-out; inhibition, % at 15.5 µM; hit rate 0.75% among 360,000;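 also: 0% = vehicle wells with enzyme and 100% = reference inhibitor wells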
bovine MsrA act – bovine methionine sulfoxide reductase A activation; purified bovine MsrA, absorbance read-out; activation, % at 10.6 µM; hit rate 0.3% among 360,000; AID 602163; in the data active = activation above about 7.5%;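 also: 0% = vehicle and 100% = reference activator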
MsrA inh confirm – bovine MsrA inhibition, confirmed; shares compounds with MsrA inhibitor; purified bovine MsrA, absorbance read-out; inhibition, % at 15.5 µM; hit rate 41% among 2,300;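 also: coupled to thioredoxin reductase with NADPH and selenocystamine and DMSO as substrate; 0% = vehicle only and 100% = full effect of reference inhibitor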
* marks the source's active call; other numbers are inactive results. A selection: hits, their analogues and other compounds. The true share with any hit is near 3.2%. Rule as the data show it, unless noted: active = inhibition above about 4.5%; inactive = the rest.

For O=C(Nc1ccccc1F)C(=Cc1sc(N2CCOCC2)nc1-c1ccccc1)C(=O)Nc1ccccc1F the results were rCAG binder -2, PG9 binder -2, sPLA2-III inh 8, MsrA inhibitor 4.8*, bovine MsrA act -6 and MsrA inh confirm 4.
`Cc1ccc(C2c3[nH]c4ccccc4c3C[C@H]3C(=O)N(c4ccccc4C(=O)N4CCC(C(=O)O)CC4)C(=O)N23)cc1` (some centres undefined) gave rCAG binder 32, PG9 binder 2, sPLA2-III inh -11, MsrA inhibitor 0 and bovine MsrA act -2.
Screening COc1ccc(NC(=O)Nc2cc(C)nn2-c2ccccc2)cc1 returned rCAG binder -1 and sPLA2-III inh 4.
For Cc1ccsc1/C=N/NC(=O)c1ccccn1 the results were rCAG binder -4, PG9 binder -2, sPLA2-III inh 13, MsrA inhibitor 5.7*, bovine MsrA act -3 and MsrA inh confirm 4.
Screening COc1ccc(OC)c(C2C(C#N)=C(N)Oc3c2c(C)nn3-c2ccc(C)cc2)c1 (centres undefined) returned rCAG binder 8, PG9 binder -3, sPLA2-III inh -3, MsrA inhibitor -1 and bovine MsrA act -8.
`CCCCCCSC1=C(C#N)C(=O)NC2(CCCCC2)S1` gave rCAG binder 70*, PG9 binder 1, sPLA2-III inh -94, MsrA inhibitor 5.2*, bovine MsrA act -9 and MsrA inh confirm 4.
`CCOc1ccc(C(=O)/C=C/c2ccc(OC)c(OC)c2)cc1` gave rCAG binder -1, PG9 binder 0, sPLA2-III inh -11, MsrA inhibitor 2 and bovine MsrA act -2.
`CCOc1cc(/C=N\NC(=O)c2ccc(C)nc2)cc([N+](=O)[O-])c1O` gave rCAG binder 1, PG9 binder -19, sPLA2-III inh 8, MsrA inhibitor 8.0*, bovine MsrA act -3 and MsrA inh confirm 6.4*.
Screening COc1ccc(C2Nc3ccccc3C(=O)N2Cc2ccc(C)o2)cc1COc1c(C)cccc1C (centres undefined) returned sPLA2-III inh 16.
For O=C(NN1CCCCC1)c1cccc2ccccc12 the results were rCAG binder 3, PG9 binder -2, sPLA2-III inh 1, MsrA inhibitor 0 and bovine MsrA act -4.
COc1ccc(C(=O)NCc2ccc(Cl)c(Cl)c2)cc1OC was read as rCAG binder -6, PG9 binder 1, sPLA2-III inh 8, MsrA inhibitor 0 and bovine MsrA act -2.
For Cc1ccc(-n2c(SCC(=O)c3ccc(F)cc3)nnc2-c2cccnc2)cc1 the results were rCAG binder 2 and sPLA2-III inh -55.
Screening Cc1ccc2c(c1)C1CS(=O)(=O)N(Cc3ccccc3)C(=O)N1C2 (centres undefined) returned rCAG binder 1 and sPLA2-III inh 1.
`CC(c1ccc(NC(=O)OC(C)(C)C)cc1)c1cn(C)c2ccccc12` (centres undefined) gave rCAG binder 0 and sPLA2-III inh -37.
Screening CCN(Cc1ccccc1)c1ccc(/C=N/NS(=O)(=O)c2ccc(C)c([N+](=O)[O-])c2)cc1 returned rCAG binder 15, PG9 binder -1, sPLA2-III inh 11, MsrA inhibitor 4.8*, bovine MsrA act -13 and MsrA inh confirm 2.
Nc1ccc(C(=O)N/N=C\C=C\c2cccc([N+](=O)[O-])c2)cc1 was read as rCAG binder 7, PG9 binder -2, sPLA2-III inh 9, MsrA inhibitor 9.9*, bovine MsrA act -10 and MsrA inh confirm 6.8*.
S=c1[nH]nc(-c2ccco2)n1/N=C/c1cccc(Cl)c1 was read as rCAG binder 10, PG9 binder 1, sPLA2-III inh 16, MsrA inhibitor 1 and bovine MsrA act 2.
`CC(C)Cc1nc(SCC(=O)N2CCCC2)c2c(=O)n(C)c(=O)n(C)c2n1` gave rCAG binder -8, PG9 binder -4, sPLA2-III inh -2, MsrA inhibitor 8.0*, bovine MsrA act -2 and MsrA inh confirm 7.2*.
For CCN(C[C@H]1[C@@H](c2ccc(C3=CCCC3)cc2)[C@H](CO)N1Cc1ccccn1)S(=O)(=O)c1ccccc1[N+](=O)[O-] the results were rCAG binder 13 and sPLA2-III inh -7.
CCCCc1ccc(NC(=S)N2CCN(C)CC2)cc1 was read as rCAG binder -8, PG9 binder 0, sPLA2-III inh 8, MsrA inhibitor 0 and bovine MsrA act 0.
C[C@H]1[C@H](NC(=O)c2ccc(Cl)cc2)CC[C@@]23CCCN2C(=O)CCC[C@@H]13 was read as sPLA2-III inh 0.
For O=c1c2ccccc2nc(/C=C/c2c[nH]c3ccccc23)n1CCO the results were rCAG binder 9, PG9 binder 2, sPLA2-III inh -27, MsrA inhibitor 5.0*, bovine MsrA act -1 and MsrA inh confirm 3.
N#C/C(=C\c1ccc(O)c([N+](=O)[O-])c1)C(=O)NCc1ccccc1 was read as rCAG binder 11, PG9 binder 2, sPLA2-III inh 0, MsrA inhibitor 5.5*, bovine MsrA act -4 and MsrA inh confirm 2.
Screening COc1ccc(N2CCCN(CC(=O)Nc3ccc(Cl)cc3)CC2)cc1 returned rCAG binder 1 and sPLA2-III inh 14.
Screening O=C(CSc1nc(-c2ccc(F)cc2)nc2c1Cc1ccccc1O2)Nc1cccc(C(=O)O)c1 returned rCAG binder 22, PG9 binder 0, sPLA2-III inh 7, MsrA inhibitor 0 and bovine MsrA act -14.
`CS(=O)(=O)c1ccc2nc(NC(=O)c3ccc(=O)[nH]c3)sc2c1` gave rCAG binder 6, PG9 binder -1, sPLA2-III inh 0, MsrA inhibitor 6.3*, bovine MsrA act -19 and MsrA inh confirm 6.0*.
Screening COC(=O)[C@]12C[C@H](CC(=O)N3CCN(C(=O)c4ccco4)CC3)C(=O)N(CCC3=CCCCC3)C1=C[C@H](C(C)C)O[C@@H]2C1CC1 returned rCAG binder 6 and sPLA2-III inh -2.
`C=CCn1cccc(C(=O)Nc2ccc(OC)cc2)c1=O` gave rCAG binder -6, PG9 binder -3, sPLA2-III inh -3, MsrA inhibitor 1 and bovine MsrA act -4.
Screening Oc1c(Br)cc(/C=N/Nc2ccc(Cl)nn2)cc1Br returned rCAG binder 10, PG9 binder -11, sPLA2-III inh 11, MsrA inhibitor 5.9*, bovine MsrA act -6 and MsrA inh confirm 3.
`O=C(N/N=C/c1sc(N2CCOCC2)nc1-c1ccccc1)c1ccccc1Cl` gave rCAG binder -2, PG9 binder -1, sPLA2-III inh 5, MsrA inhibitor 0 and bovine MsrA act -11.
C/C(=N\Nc1ccc(C(=O)O)cc1)c1ccc(Br)cc1 was read as rCAG binder 11, PG9 binder -2, sPLA2-III inh -15, MsrA inhibitor 4.8*, bovine MsrA act -4 and MsrA inh confirm 6.4*.
For S=c1[nH]nc(-c2ccncc2)n1/N=C/C=C/c1ccco1 the results were rCAG binder 15, PG9 binder -1, sPLA2-III inh 11, MsrA inhibitor 7.1*, bovine MsrA act -5 and MsrA inh confirm 4.9*.
